Source: PubChem BioAssay (National Center for Advancing Translational Sciences (NCATS))
RXFP1 antagonist – blocks the human relaxin receptor RXFP1 | Q9HBX9 | HEK293-RXFP1, relaxin-stimulated cAMP HTRF, 30 min; active compounds read low | activity change, negative = inhibition, % at 57.5 µM | 0.59% of 350,000 active;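 active means activity change of -60% or lower, but not beyond a set lower limit; inconclusive means change between -60% and -40%, or beyond the set limit; inactive means change above -40%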; further: on the % scale 0 is the no-effect control and ±100 the full control effect
gsp antagonist – gsp mutant antagonism. gsp-mutant cells, cAMP HTRF, 30 min. Potency, µM (doses to about 76.9 µM), without a hit: top-dose activity change, negative = inhibition, hits mostly inhibitors. 0.4% of 340,000 active. AID 624288; calls by dose curve; cell line not stated here;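 further: intracellular cAMP measured with PDE inhibitor Ro 20-1724 present during compound exposure; potency means the concentration at half of the fitted maximal effect; on the % scale 0 is the no-effect control and ±100 the full control effect; nearly all actives have a fitted effect of over 65% in size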
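Measurement of cellular cAMP by homogeneous time-resolved fluorescence following a 30 min compound exposure at 37C. The PDE inhibitor […] was present throughout; the assay buffer was DPBS with 0.05% BSA and 0.005% Tween 20.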
Integrin act MD – integrin-mediated muscular dystrophy alleviation activation | Potency, µM (top dose mostly 38.3 µM), inactives show top-dose activation, actives largely listed as activators | AID 624291 | 0.064% of 350,000 active | alpha7betagal myoblasts, beta-gal FDG fluorescence, 48 h;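 further: potency means the concentration at half of the fitted maximal effect; 100% = response of the positive control SU9516; nearly all actives have a fitted effect of over 60% in size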
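alpha7betagal+/- myoblasts (passage 13, 250/well) treated 48 h at 37C with compounds at 1:260 dilution of DMSO stock. Lysed, then beta-galactosidase activity read as FDG fluorescence (ex 480/em 540) after 30 min, with pre-read for autofluorescence.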
RXFP1 agonist – RXFP1 (human) receptor agonism; HEK293T-RXFP1 cAMP TR-FRET, 30 min; response scale: percent of porcine relaxin response, buffer zero; Potency, µM (series often up to 57.5 µM), inactives show at the highest dose activation, actives largely listed as activators; AID 2676; 0.3% of 370,000 active; Q9HBX9; further: potency means the concentration at half of the fitted maximal effect; on the % scale 0 is the no-effect control and ±100 the full control effect; nearly all actives have a fitted effect of over 60% in size
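cAMP rise read by TR-FRET after 30 min, 37C compound exposure (up to 58 uM) in RXFP1-transfected HEK293 cells with Ro 20174 present. EC50 from Hill-equation fits, with 29 nM porcine relaxin as 100% and buffer as basal.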
S-ASM inh – human S-ASM enzyme inhibition. P17405. placental ASM, HMU-PC fluorogenic substrate, 60 min. Potency, µM (titrated, usually from 57.5 µM), inactives show at the top dose activity change, negative = inhibition, hits mostly inhibitors. 0.006% of 340,000 active. AID 504937; further: potency means the concentration at half of the fitted maximal effect
Target sequence (P17405 47-631 limits assumed): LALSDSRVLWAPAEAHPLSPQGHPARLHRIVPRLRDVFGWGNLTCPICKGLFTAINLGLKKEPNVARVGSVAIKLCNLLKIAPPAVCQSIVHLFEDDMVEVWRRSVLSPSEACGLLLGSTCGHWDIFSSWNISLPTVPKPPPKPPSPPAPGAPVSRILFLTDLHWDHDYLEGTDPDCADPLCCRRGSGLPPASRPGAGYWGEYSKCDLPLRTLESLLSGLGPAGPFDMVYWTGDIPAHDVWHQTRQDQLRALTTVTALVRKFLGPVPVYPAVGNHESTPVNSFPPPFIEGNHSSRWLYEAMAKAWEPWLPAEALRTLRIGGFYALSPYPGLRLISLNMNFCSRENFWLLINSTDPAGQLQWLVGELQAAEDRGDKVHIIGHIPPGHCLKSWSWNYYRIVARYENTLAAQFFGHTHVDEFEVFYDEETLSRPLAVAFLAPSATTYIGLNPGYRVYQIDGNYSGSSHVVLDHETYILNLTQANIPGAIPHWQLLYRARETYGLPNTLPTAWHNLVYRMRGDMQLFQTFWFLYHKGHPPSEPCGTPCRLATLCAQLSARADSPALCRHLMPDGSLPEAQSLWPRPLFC
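Human placenta-derived ASM preincubated with compound 10 min at room temperature, then reacted with 9 uM (final) fluorogenic HMU-PC substrate for 60 min at 37 C. Stop solution raises pH to 10; fluorescence read at Ex 386/Em 447 nm.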
gsp agonist – gsp mutant agonism; gsp mutant cells, cAMP HTRF, 30 min; Potency, µM (top dose mostly 76.9 µM), without a hit: at the highest dose activation (cAMP increase), most hits filed as activators; 0.13% of 340,000 active; AID 624287; active means well fitted activation curve with a large enough effect; inconclusive means small, poorly fitted or top-dose-only effect, or another doubt; inactive means no such curve, though single readings can be large or run the other way; cell line not stated here;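 further: phosphodiesterase inhibitor Ro 20-1724 added with compounds to block cAMP breakdown; potency means the concentration at half of the fitted maximal effect; nearly all actives have a fitted effect of over 60% in size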
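Cells stably selected in G418 were plated at 2000/well, grown 16-24 hr, then given compounds in DMSO with the PDE inhibitor […] (300 uM solution added) for 30 min at 37C; cAMP was read by HTRF.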
Numbers without * were called inactive; u = inconclusive; x = no result shown; [ ] = another dose, or the depositor's remark. A selection: hits, their analogues and other compounds. The true share with any hit is near 1.1%. Unless noted, the call rests on the fitted dose curve; in most records, active means well fitted curve in the direction sought with a large enough effect; inconclusive means small, poorly fitted or top-dose-only effect, or another doubt; inactive means no such curve, though single readings can be large; an effect the other way counts as inactive or inconclusive.

SMILES | RXFP1 antagonist | gsp antagonist | Integrin act MD | RXFP1 agonist | S-ASM inh | gsp agonist
Cc1[nH]c2ccccc2c1SCCNC(=O)c1ccc(Br)o1 | -82* | -19% | 30% | -2% | -10% | 6%
CCN1CCOC(=O)C1CC(=O)Nc1cc(Cl)ccc1OC (centres undefined) | x | x | x | 1% | x | x
O=C(Nc1ccc2nc(SCC(=O)N3CCCC3)sc2c1)c1ccc(F)cc1 | -26 | x | x | 4% | x | x
COc1ccc(CCNC(=O)C(C)OC(=O)c2nsc(Cl)c2Cl)cc1OC (centres undefined) | 11 | -25% | -46% | 1% | 1% | 24%[15.4 µM]
Cc1cc(C)n(C(=O)CNC(=O)c2ccco2)n1 | 8 | -2% | 1% | 3% | 5% | 9%
CN(C)c1ccc(N/C=C/C(=O)c2ccccc2)cc1 | -110* | -11% | 4% | -3% | -7% | 9%
CCSc1nnc(NC(=O)C2CC(=O)N(Cc3ccccc3)C2)s1 (centres undefined) | -4 | -9% | -6% | 1% | 1% | -17%
C=C(C)COc1ccc(-c2[nH]ncc2-c2ccc(OC)cc2)c(O)c1 | -64* | -13% | -13% | 3% | -16% | -25%
CC(=C(CCOC(=O)C(C)C)SSC(CCOC(=O)C(C)C)=C(C)N(C=O)Cc1cnc(C)nc1N)N(C=O)Cc1cnc(C)nc1N | -10 | x | x | x | x | x
Cc1oc(=O)oc1COC(=O)[C@@H]1N2C(=O)[C@@H](NC(=O)[C@H](N)c3ccccc3)[C@H]2SC1(C)C | -13 | x | x | x | x | x
Cc1ccccc1OCC(=O)Nc1sc(C(=O)Nc2cccc(C)c2C)c(C)c1C#N | -1 | 35% | 13% | 8.9µM* | 1% | u
COC(=O)c1cc(S(N)(=O)=O)ccc1OC | -12 | x | x | x | x | x
CCc1ccc(N(C(=O)c2snc(C(N)=O)c2N)C(C(=O)NC2CCCC2)c2ccco2)cc1 (centres undefined) | -7 | -18% | 2.5µM* | -3% | 294% | -29%
Cc1cc(Br)ccc1NC(=O)CN(C)C(=O)C1CCN(c2ncnc3sc(C)c(C)c23)CC1 | -19 | 32µM* | -13% | x | x | 1%
CCN(CC)C(=O)C1=C(C)N(Cc2ccc(C(C)(C)C)cc2)C(=O)C(CC(=O)NC2CC2)C1 (centres undefined) | -2 | x | -17% | x | x | -62%
Cc1ccc(Nc2nc(N/N=C/c3c[nH]c4ccccc34)nc(N3CCOCC3)n2)cc1 | -35 | 40µM* | -55% | 1% | x | 1%[15.4 µM]
O=C(NCc1ccccc1)C1CCN(c2ncnc3c2nc2n3CCCCC2)CC1 | -2 | x | x | 3% | x | x
CCn1c2ccccc2c2cc(CN3CCN(Cc4cc(OC)c(O)c(OC)c4)CC3)ccc21 | -67* | x | x | 3% | x | x
CCOc1ccc(CCNC(=O)CSc2n[nH]c(-c3ccccc3)n2)cc1OCC | -8 | x | x | 4% | x | x
COc1cccc(N2CCN(C(=O)c3nc(-c4ccc(Cl)cc4)n4c3CCCCC4)CC2)c1 | -9 | x | x | 3% | x | x
O=C(N/N=C/c1ccc(Br)cc1)c1ccc(F)cc1 | -2 | 2% | 0% | -2% | 2% | -1%
N/C(=N\OC(=O)COc1ccc(Br)cc1Cl)c1ccncc1 | 19 | 3% | 7% | 0% | -3% | -1%
Cc1ccc(C(=O)N2CCC3(CC2)Oc2ccc(F)cc2C(=O)C32CC(c3cccnc3)=NO2)s1 (centres undefined) | x | 35µM* | -16% | -7% | -2% | x
COc1ccc(-c2nc3ccc(C)cn3c2NCc2ccccc2)cc1SC1CCCCC1 | x | 35µM* | -43% | 16% | 131% | x
O=[N+]([O-])c1cccc(S(=O)(=O)N2CCN(S(=O)(=O)N3CCOCC3)CC2)c1 | 9 | 10% | 10µM* | 2% | 5% | 18%[15.4 µM]
CCS(=O)(=O)c1ccc(OC)c(C(=O)OC)c1 | -27 | x | x | x | x | x
NCCCC(N)CC(=O)NCC1NC(=O)C(CO)NC(=O)C(N)CNC(=O)C(C2CCN=C(N)N2)NC(=O)C(=CNC(N)=O)NC1=O (centres undefined) | -13 | x | x | x | x | x
O=C(CCc1nnc2ccc(N3CCC4(CC3)OCCO4)nn12)NCc1ccc(F)cc1 | 22 | 3% | 10% | 16µM* | -5% | u
